Whole data set: some 68,000 sequences, median “fluorescence intensity (a.u.)” near 9,100, cut for the highest 2% near 16,000. Many of the other results were omitted from the sample, so the highest values are more common in it than they were.
What follows are sequences tested against OsWRKY34 (Oryza sativa, UniProt Q0JBA9 1-250) (assay: protein-binding microarray (RPBM); PBS, 2% BSA, 51.3 ng/ul salmon testes DNA, 50 uM zinc acetate, 200 nM TF, 25 C, 1 h; high values mean tight binding). Conditions: protein: recombinant; tags: N-terminal polyhistidine and DsRed monomer fusion (pET32a); label: CyDye5-dUTP incorporated in the synthesized complementary strand; 3' TTTTT single-stranded linker to array surface; dsDNA, one strand shown.
OsWRKY34, sequence (Q0JBA9 entry or part of it): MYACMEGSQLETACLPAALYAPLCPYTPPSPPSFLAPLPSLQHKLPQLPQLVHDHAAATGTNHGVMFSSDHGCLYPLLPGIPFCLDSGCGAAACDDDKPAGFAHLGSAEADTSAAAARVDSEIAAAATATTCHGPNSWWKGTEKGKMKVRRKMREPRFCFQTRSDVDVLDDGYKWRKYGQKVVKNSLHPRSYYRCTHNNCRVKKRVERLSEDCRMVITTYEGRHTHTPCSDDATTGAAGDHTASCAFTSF
Method in brief: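 The binding signal is fluorescence intensity per array feature (arbitrary units). Readings came from an Axon 4000B scanner after a washed, 2% BSA-blocked, double-stranded custom Agilent array had been incubated for 1 h at 25 °C with 200 nM protein and 50 µM zinc acetate. The protein was a Ni–NTA-purified transcription factor fused N-terminally to polyhistidine and DsRed, expressed in E. coli BL21-CodonPlus.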

Sequence	binding signal
CCTGTAATACTTTTGTTAATTCGATCCTACTACATCTTTACGGAGTCACCTAGTGCAG	10400 fluorescence intensity (a.u.)
GGCGCCGGCGCTAGCGCCCACGTCGGGGTTGGGGTTGGGGCGGAGTCACCTAGTGCAG	16600 fluorescence intensity (a.u.)
TCCTGTGTTTTTTCTGTGTTTTGCAATCCTCTGTTTTACACGGAGTCACCTAGTGCAG	10900 fluorescence intensity (a.u.)
GATCCAAGAGTGGAGAAGGAGAGGGGTGGGGAGCCGGCGACGGAGTCACCTAGTGCAG	9460 fluorescence intensity (a.u.)
GTGTGTAGTGGTGTTTGTGCGCGGCCTCTAATATCATGTACGGAGTCACCTAGTGCAG	11600 fluorescence intensity (a.u.)
CTTTCTTTTTCCTTCTCTCTCTCTTTTCTTTCTTTTCTTTCGGAGTCACCTAGTGCAG	13600 fluorescence intensity (a.u.)
TTCCAACTACCTAGCTCAGCTTAGTCTCTGGTTGACCATTCGGAGTCACCTAGTGCAG	8450 fluorescence intensity (a.u.)
CAAATTAGATGTTATTTTGACTTTTTTTTACAATATTTGACGGAGTCACCTAGTGCAG	10600 fluorescence intensity (a.u.)
TTATGAGGGTAAGTTTGTATTTGTCATATTTGGGTTGCTACGGAGTCACCTAGTGCAG	8110 fluorescence intensity (a.u.)
ATATCTACTCCCGGTTTCTGCTGGATTCCTTCCTTTTTCTCGGAGTCACCTAGTGCAG	17500 fluorescence intensity (a.u.)
AAATGTTACAATCATGCTCCAAACTCACACCTTGTTTAACCGGAGTCACCTAGTGCAG	8540 fluorescence intensity (a.u.)
TCTTGCGACGATCGTGTGGGGTGGGTTCGTGTGCTCTCTCCGGAGTCACCTAGTGCAG	19500 fluorescence intensity (a.u.)
CGTCTCTAAATACTTGACGCCGTTGACTTTTTTAAATATGCGGAGTCACCTAGTGCAG	26900 fluorescence intensity (a.u.)
TGCAAAGTAGTAGTTGGGGATTTAATAGTGGCTTACAATACGGAGTCACCTAGTGCAG	8620 fluorescence intensity (a.u.)
TGGTCAAGCCCTTTTTGATCTTTTTTTTTCTGTCTCATGCCGGAGTCACCTAGTGCAG	9610 fluorescence intensity (a.u.)
TTTTCCTTAGTCAAAGTTATATATGTTTGACTAAATTTATCGGAGTCACCTAGTGCAG	18000 fluorescence intensity (a.u.)
AGCTTCCTCCGTTTTTTTCTTTCTTTCTTTCTTTTTTTTTCGGAGTCACCTAGTGCAG	11800 fluorescence intensity (a.u.)
TGTTGTCGTCGTCCCTCTTCCTTTCCTTTCCTTTCCTTGCCGGAGTCACCTAGTGCAG	8870 fluorescence intensity (a.u.)
GGAGGCCTAGGTGGTGGTGGTGGTCTTGGTGGAGGAGGGGCGGAGTCACCTAGTGCAG	28600 fluorescence intensity (a.u.)
ATCCTCTTGTTTCGTACAGGTCACTTAAATAGTTATAAAACGGAGTCACCTAGTGCAG	8300 fluorescence intensity (a.u.)
CCGCGGGTGGGGAGATTTGACCGGCGTTGACTCCGGGATGCGGAGTCACCTAGTGCAG	14300 fluorescence intensity (a.u.)
GAAATACTCCAATGGGTTAACTTAGGGTCGGGAAGGGGAGCGGAGTCACCTAGTGCAG	10100 fluorescence intensity (a.u.)
TGCCTCCTTTTGTTTTGCGTCTCCTTATCAGAGTGGATTGCGGAGTCACCTAGTGCAG	8350 fluorescence intensity (a.u.)
CGCCAACTCAACGCTGAAGCCGCTGCCTCACCATCTCGTCCGGAGTCACCTAGTGCAG	8780 fluorescence intensity (a.u.)

Sequence	binding signal
CCTGCCATGTCATGTTTGTACCTAGATACCAGGTATGACGCGGAGTCACCTAGTGCAG	8960 fluorescence intensity (a.u.)
CGTTTTCTTTTTTCTTCCTCGCTTTCTCTCTCTCTCTCTCCGGAGTCACCTAGTGCAG	11600 fluorescence intensity (a.u.)
CCGTTACATGACGTGGGCCCCACCCAGCCGCGCCAGCCCACGGAGTCACCTAGTGCAG	8450 fluorescence intensity (a.u.)
CGGAGAAGTCCGGGCAGGCAAGGGGATGGGGATGGGGATGCGGAGTCACCTAGTGCAG	12400 fluorescence intensity (a.u.)
GGCTCCAAATCATCTGCCTTCATTGTCAGGCTTCAGTAATCGGAGTCACCTAGTGCAG	10400 fluorescence intensity (a.u.)
CGTAGAAGATGTTGCTGTTGCCGCCGTTGACGAACTTGGTCGGAGTCACCTAGTGCAG	8810 fluorescence intensity (a.u.)
TCCGGAGTCTGCACCCATCTTCCCCACGTGCGCGCCCATCCGGAGTCACCTAGTGCAG	8980 fluorescence intensity (a.u.)
AGGGGAGGTAGGTAAGAAGATTGAACAGTGGAGGGTTGTACGGAGTCACCTAGTGCAG	9840 fluorescence intensity (a.u.)
AAGCGATCGGGGCGGCGGAGGAGGTGGGTGGGAGGGAGGGCGGAGTCACCTAGTGCAG	30200 fluorescence intensity (a.u.)
GGAGGAGGCTGGTAGGGGAGGCGGGAGTCCGGCGGCGAGGCGGAGTCACCTAGTGCAG	8640 fluorescence intensity (a.u.)
TCATGGATTATCTCTTTAATGTATAACGCCGTTGACTTTTCGGAGTCACCTAGTGCAG	14300 fluorescence intensity (a.u.)
TAATGGAAGTGGTTTACGTCGCTTCTGTCAATAAACACACCGGAGTCACCTAGTGCAG	48400 fluorescence intensity (a.u.)
TCTCTTCCGGTCGGAAGCTTGCTTTCCTTTTCTTCTTCTTCGGAGTCACCTAGTGCAG	8360 fluorescence intensity (a.u.)
ATCCTATATTTGTTGCAGTTCATTCATTTCATCACCAGTTCGGAGTCACCTAGTGCAG	8840 fluorescence intensity (a.u.)
AACTACAACTATCTTGTTTTTATTTACACGCTTTTCAAACCGGAGTCACCTAGTGCAG	8620 fluorescence intensity (a.u.)
AGCCACCACAGCCATCGCCCGTTCTTCCCGCCGGCCTATCCGGAGTCACCTAGTGCAG	9990 fluorescence intensity (a.u.)
TATTTCGATTTGATGGCTTCCTGTTGCTTTTCCTGTTAATCGGAGTCACCTAGTGCAG	14000 fluorescence intensity (a.u.)
TTGCTTGTGTTGGGCCGTAGGGTTTTTGTTTTTTTTTTTGCGGAGTCACCTAGTGCAG	8410 fluorescence intensity (a.u.)
TTCGTTCCGATTCTTTTTTTTTCATTTGCTATGCATCTTCCGGAGTCACCTAGTGCAG	11000 fluorescence intensity (a.u.)
CGCTTGATCTGGGGTGGGGTCGCGAGTGGTGGAGGAGGTGCGGAGTCACCTAGTGCAG	16600 fluorescence intensity (a.u.)
ATATATATATATATATATATATATATATATAATCTCTCCTCGGAGTCACCTAGTGCAG	9910 fluorescence intensity (a.u.)
TATATATATATATATATATATATATATATATATGTGTGTGCGGAGTCACCTAGTGCAG	18100 fluorescence intensity (a.u.)
TGAGTTGTTTTGTTGATAGGTATAGATATGAATCGAATTACGGAGTCACCTAGTGCAG	8950 fluorescence intensity (a.u.)
